{
  "source": "PubChem BioAssay (NCI)",
  "note": "Compounds without any hit were thinned out: in the full panel of roughly 83,000, 20% have a hit.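 Cells were grown in 96-well plates and exposed to the test compound at a single concentration for 48 hours; results are reported as percent growth, with values below 10 considered active.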 Values without a mark were called inactive.",
  "data": [
    {"tested_on": "MDA-MB-468 breast", "test": "NCI-60 one-dose screen, 48 h (100 = growth as untreated, 0 = no growth, -100 = all killed)", "details": "10 µM unless noted", "units": {"growth": "%"}, "values": [
      {"smiles": "COc1ccc(OC)c(C(=O)Nc2cccc(-c3cc(=O)c4ccccc4o3)c2)c1", "growth": 92.9},
      {"smiles": "CC1CN(CCCOC(=O)Nc2ccc(Cl)cc2)CCN1C(C)(C)C", "note": "(stereo unspecified)", "growth": 104},
      {"smiles": "COc1cccc(-c2nc(-c3ccc(NS(=O)(=O)c4ccccc4)cc3)[nH]c2-c2ccnc(Br)c2)c1", "growth": 18.3},
      {"smiles": "Cc1cccc(C)c1N1C(c2ccccc2)=NNC12C=CC(=O)c1c(O)cccc12", "note": "(stereo unspecified)", "growth": 85.1},
      {"smiles": "Cc1c(Cl)cccc1NC(=S)NC(=O)c1ccccc1", "growth": 33.9},
      {"smiles": "COc1ccc(C(=O)c2nc3ccccc3n2CC(=O)c2ccc(F)cc2)cc1", "growth": 55}
    ]}
  ]
}
